Most compounds without a hit are left out; they make up all but 1.7% or so of the library.
GLP1R ag: qHTS of GLP-1 Receptor Agonists; 0.007% of 380,000 active; AID 624172, 2012; Potency, µM (series often up to 45.6 µM), for inactives: top-dose activation, usual class: activators; HEK293 GLP-1R CRE-luciferase, luminescence, 4-6 h; cells express a hypersensitive GLP-1R form; note: % of control where 0% means no effect
Target sequence (P43220 whole entry, looked up): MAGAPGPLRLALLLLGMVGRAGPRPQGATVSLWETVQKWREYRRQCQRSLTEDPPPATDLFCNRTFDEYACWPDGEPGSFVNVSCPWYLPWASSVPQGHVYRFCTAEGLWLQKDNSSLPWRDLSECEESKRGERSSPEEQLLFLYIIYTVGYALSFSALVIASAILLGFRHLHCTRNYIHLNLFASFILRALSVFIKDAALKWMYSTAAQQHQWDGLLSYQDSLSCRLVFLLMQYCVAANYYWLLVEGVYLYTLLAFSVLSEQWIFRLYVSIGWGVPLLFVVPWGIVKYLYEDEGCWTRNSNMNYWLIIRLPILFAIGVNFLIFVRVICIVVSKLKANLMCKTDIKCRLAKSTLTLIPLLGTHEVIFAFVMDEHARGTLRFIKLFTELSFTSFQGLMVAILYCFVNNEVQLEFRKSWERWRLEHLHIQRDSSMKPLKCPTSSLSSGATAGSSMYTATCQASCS
GLP-1R inv ag: qHTS of GLP-1 Receptor Inverse Agonists (Inhibition Mode) | Glucagon-like peptide 1 receptor (Homo sapiens), P43220 | HEK293 GLP-1R CRE-luciferase, luminescence, 24 h; GLP-1R form is constitutively active | Potency, µM (highest dose often 38.3 µM), for inactives: top-dose activity change, negative = inhibition, most hits filed as inhibitors | 1.6% of 410,000 active | AID 624417, 2012; note: % is set by controls: 0 for no effect and ±100 for the full control effect; nearly all actives have a fitted effect of over 55% in size
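Luminescence readout: a drop in cAMP-driven luciferase signal flags inverse agonism at a constitutively active GLP-1R stably expressed in HEK293. Compound exposure lasted 24 hr at 37 deg C, 5% CO2.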
PTHR1 ag: qHTS for PTHR1 Agonists: Primary Screen | Potency, µM (doses to about 115 µM), for inactives: at the highest dose activation, usual class: activators | AID 743266, 2014 | HEK293 GP2 PTHR1 cells, GloSensor cAMP luminescence, 1 h | 0.075% of 410,000 active; note: nearly all actives have a fitted effect of over 55% in size
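HEK-293-derived GP2 cells expressing PTHR1 and a GloSensor cAMP reporter, 3,000/well, plated overnight, given luciferin plus IBMX (each 0.5 mM as added) for 1 h at 37 °C, then compound for 1 h at 37 °C. Luminescence was read after 15 min at room temperature.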
GLP1R cytotox: qHTS of GLP-1 Receptor Inverse Agonists: Cytotox Screen; HEK293 cAMP-luciferase reporter cells, luminescence, 24 h; Potency, µM (top dose mostly 38.3 µM), inactives show at the highest dose activity change, negative = inhibition, most hits filed as inhibitors; 0.13% of 410,000 active;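 note: loss of luciferase light is scored as toxicity; % is set by controls: 0 for no effect and ±100 for the full control effect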
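A 23 nL compound transfer followed 12 hours of cell culture at 37 deg C; exposure then lasted 24 hr. Luciferase assay detection reagent was dispensed and plates read for luminescence after a 12 min room-temperature wait.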
An asterisk follows results filed as active; i = inactive; u = inconclusive; x = no result given; [ ] = remark or other dose. Calls come from the whole dose curve; as a rule, active = well fitted curve in the direction sought with a large enough effect; inconclusive = small, poorly fitted or top-dose-only effect, or another doubt; inactive = no such curve, though single readings can be large; an effect the other way counts as inactive or inconclusive. Potency is the fitted concentration of half-maximal effect.

SMILES | GLP1R ag | GLP-1R inv ag | PTHR1 ag | GLP1R cytotox
S=C(NCCc1ccccc1)NCCN1CCOCC1 | 1.4% | 16.3% | 3.0% | -22.9%
Cc1ccc2ccc(C(Nc3ccccc3)c3ccc(C(C)C)cc3)c(O)c2n1 (configuration not stated) | x | 3.55µM* | -48.9% | -5.7%
CCCOc1ccc(CNC(=O)c2ccc3c(c2)N(Cc2ccccc2)CCS3)cc1 | x | u | i | 0.2%
O=C1N(c2ccccc2)C(c2ccc(Cl)cc2)N2CCCN12 (configuration not stated) | 0.1% | u | -7.3% | -8.1%
C[C@H]1[C@@H](OC(=O)CCC(=O)O)OC2OC3(C)CC[C@H]4[C@H](C)CC[C@@H]1[C@@]24OO3 (some centres not stated) | -2.8% | x | x | x
COc1cc(/C=C2\CCC/C(=C\c3ccc(O)c(OC)c3)C2=O)ccc1O | -3.6% | u | -25.9% | 8.91µM*
COc1ccc(OCC(O)Cn2ccnc2C)cc1 (configuration not stated) | -1.5% | 10.2% | 10µM* | -15.8%
CCOC(=O)c1sc2nc(C)nc(NCc3ccc(F)cc3)c2c1C | 12.8% | 7.08µM* | -93.9% | -13.8%
Brc1ccc(CN2CCc3nc(Nc4ccccc4)ncc3C2)s1 | x | u | i | -5.4%
COc1ccc(S(=O)(=O)NCC(c2ccco2)N2CCc3ccccc32)cc1 (configuration not stated) | -0.6% | 6.31µM* | -30.1% | -6.6%
O=C(/C=C/c1ccc(Cl)cc1)OCC(=O)c1ccc[nH]1 | 4.3% | 2.4% | -6.7% | 3.0%
CSCCC(NC(=O)c1ccccc1)C(=O)N1CC=C(c2ccccc2)CC1 (configuration not stated) | -3.3% | 10µM* | -26.7% | -21.5%
CCN1CCC(O)(/C=C/c2ccc(C(C)C)cc2)C(C(=O)/C=C/c2ccc(C(C)C)cc2)C1 (configuration not stated) | -2.3% | u | -18.4% | u
Cc1ccc2c(Br)cc(Br)c(O)c2n1 | 18.9% | x | x | x
Cc1ccc(S(=O)(=O)N(CC(=O)N/N=C/c2ccco2)c2cc(Cl)cc(Cl)c2)cc1 | 3.8% | 6.31µM* | -7.5% | u
Cc1ccc(C(C)C)cc1OCC(=O)NC1CCCCCCC1 | 1.6% | 11.2µM* | -38.4% | 29.0%
O=C(NCCCN1CCOCC1)c1ccc2c(c1)N(Cc1ccc(F)cc1)CCS2 | -0.2% | 2.24µM* | i | -3.3%
Cc1cc(Nc2ccccc2C(=O)O)ccc1Cl | -5.2% | x | x | x
Nc1c([N+](=O)[O-])c(=O)oc2ccccc12 | 9.1% | 55.7% | i | -2.6%
C=C(C1=CCN(S(=O)C(C)(C)C)[C@H]1CCO)c1ccccc1 (some centres not stated) | -0.8% | 11.2µM* | -8.7% | 21.7%
CCN1CCN(C(=O)N[C@H](C(=O)N[C@@H]2C(=O)N3[C@@H](C(=O)O)C(C)(C)S[C@@H]23)c2ccccc2)C(=O)C1=O | -5.3% | x | x | x
CCOC(=O)C1CCCN(C(=O)COc2ccc(C(=O)c3ccccc3)cc2)C1 (configuration not stated) | 9.0% | 1.58µM* | i | -9.1%
CC1CCCC(C)N1C(=O)Cn1cc(/C=C2/C(=O)Nc3ccccc32)c2ccccc21 (configuration not stated) | 0.2% | 5.62µM* | -14.4%[57.5 µM] | u
CC(=O)Nc1sc2c(c1C#N)CCCC2 | 11.8% | 13.5% | i | 18.3%
COCCN1CCC(CNCc2cn[nH]c2-c2ccc(C)c(C)c2)C1 (configuration not stated) | 16.1% | u | -22.8% | -17.5%
SMILES | GLP1R ag | GLP-1R inv ag | PTHR1 ag | GLP1R cytotox
Cc1ccc(C)c(NC(=S)N2CCC(NC(=O)C3CCCCC3)CC2)c1 | 0.1% | 5.5% | -2.4% | 13.4%
C/C(=N/Nc1ccc([N+](=O)[O-])cc1)c1c[nH]c2ccccc12 | 5.8% | 2.51µM* | -29.4% | -11.7%
COC(=O)[C@]12CCC(C)(C)C[C@@H]1[C@@H]1C(=O)C=C3[C@@]4(C)C=C(C#N)C(=O)C(C)(C)[C@@H]4CC[C@@]3(C)[C@]1(C)CC2 | 5.0% | x | x | x
COCCNC(=O)c1nn(-c2ccc(Cl)cc2)nc1CO | x | 2.0% | i | -2.1%
COc1ccc(C(=O)NC(=S)Nc2ccccc2N2CCCCC2)cc1[N+](=O)[O-] | 9.2% | 1.12µM* | i | u
CCCCCCN1C[C@@H](n2cc(COC(=O)c3ccccc3)nn2)[C@H](O)C[C@@H]1c1ccc(OC)cc1 | -3.1% | 14.1µM* | -28.5% | -22.7%
CCO[C@@H]1OC(C(=O)Nc2ccccc2)=C[C@H](c2ccc(C(F)(F)F)cc2)[C@H]1CCCO | -1.5% | 4.47µM* | -35.6% | -12.6%
Cc1cccc(C)c1NC(=O)CN1C(=O)CCSc2ccc(S(=O)(=O)N3CCCC3)cc21 | 1.8% | 1.2% | i | 1.7%
O=C(c1ccco1)N1CCN(S(=O)(=O)Cc2ccccc2Cl)CC1 | 4.9% | -3.6% | i | -4.6%
Cc1c(C(=O)N2CC(C)OC(C)C2)oc2ccccc12 (configuration not stated) | 10.2% | 0.0% | i | 3.0%
Cc1c(C)c2c(c(C)c1O)CC[C@@](C)(CCC[C@@H](C)CCC[C@@H](C)CCCC(C)C)O2 | 28.5% | x | x | x
O=C(Nc1ccccc1)Nc1ccccc1-n1ccnc1 | -4.8% | 4.8% | i | -1.7%
O=C(Nc1ccccc1)C(=O)Nc1ccccn1 | -0.5% | u | -80.5%[57.5 µM] | 0.5%
COc1ccc(C(=O)NCC(c2ccco2)N2CCc3ccccc32)c(OC)c1 (configuration not stated) | 17.4% | 8.91µM* | -4.9% | -2.3%
CSc1cccc(NC(=S)N(CCC(C)C)C2CCN(C(C)C)CC2)c1 | -2.3% | 8.91µM* | i | u
Cc1noc(C)c1COc1ccccc1C(=O)N(C)CC(=O)Nc1ccc(Cl)c(Cl)c1 | 0.7% | 10µM* | -2.4% | -9.5%
O=C(CSc1nnc(-c2ccco2)n1Cc1ccccc1)OC1CCCCC1 | 1.5% | 10µM* | -20.5% | -20.3%
COc1ccc2cc1Oc1ccc(cc1)C[C@H]1c3c(cc(OC)c4c3Oc3c(ccc5c3[C@H](C2)N(C)CC5)O4)CCN1C | 8.8% | 2.5% | i | 0.4%
CC(Oc1ccc(-c2ccccc2)c(F)c1)c1ccn(S(=O)(=O)c2ccc(Br)cc2)n1 (configuration not stated) | -1.5% | 7.08µM* | -22.4% | -4.7%
Cc1ccccc1OCCSc1nc2ccc(NC(=O)c3cccs3)cc2s1 | x | 12.6µM* | i | 7.3%
CCN(CC)CC#CC(OC)(c1ccccc1)c1ccccc1 | -1.1% | 5.01µM* | -8.5% | -9.2%
